Experimental data published in PubChem BioAssay (NCATS).
Inconclusive results are not listed. The source made the active and inactive calls. Calls come from the whole dose curve; as a rule, active = well fitted inhibition curve with a large enough effect; inconclusive = small, poorly fitted or top-dose-only effect; inactive = flat fitted curve, though single readings scatter.

Assays:
Assay in all cases: qHTS profiling for inhibitors of Plasmodium falciparum proliferation (AID 504749); note: nearly all actives have a fitted effect of over 60% in size
Settings in all cases: P. falciparum in erythrocytes, SYBR Green DNA, 72 h; series mostly up to 12.8 µM
AA1029 = test system: AA1029
Method in brief: (§1)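 P. falciparum-infected erythrocytes (0.3% parasitemia, 2.5% hematocrit) incubated with compound 72 h at 37 C, 5% CO2. Parasite DNA detected by SYBR Green after lysis, overnight at room temperature; normalised to 0.29 uM artemisinin and DMSO.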

ATS189 = test system: ATS189
Method in brief: as §1

ATS95 = test system: ATS95
Method in brief: as §1

CP237 = test system: CP237
Method in brief: as §1

CP252 = test system: CP252
Method in brief: as §1

CP260 = test system: CP260
Method in brief: as §1

CP265 = test system: CP265
Method in brief: as §1

CP269 = test system: CP269
Method in brief: as §1

CP286 = test system: CP286
Method in brief: as §1

CP305 = test system: CP305
Method in brief: as §1

CP315 = test system: CP315
Method in brief: as §1

CP329 = test system: CP329
Method in brief: as §1

JCK = test system: JCK
Method in brief: as §1

N140 = test system: N140
Method in brief: as §1

PAD = test system: PAD
Method in brief: as §1

PC15 = test system: PC15
Method in brief: as §1

PC49 = test system: PC49
Method in brief: as §1

TAB113 = test system: TAB113
Method in brief: as §1

TAB165 = test system: TAB165
Method in brief: as §1

Measured: Potency
Potency is the fitted concentration of half-maximal effect.

CC1(C)S[C@@H]2[C@H](NC(=O)[C@@H](N)c3ccccc3)C(=O)N2[C@H]1C(=O)O[C@H]1OC(=O)c2ccccc21
inactive: all assays above

CC1CCC(C(C)C)C(=O)C1 (stereo not given)
inactive: all assays above

C/C1=C2N=C(/C=C3N=C(/C(C)=C4\[N-]C(C)(C5N=C1C(C)(CCC(=O)NCC(C)OP(=O)([O-])O[C@H]1C(O)C(n6cnc7cc(C)c(C)cc76)O[C@@H]1CO)C5CC(N)=O)C(C)(CC(N)=O)C4CCC(N)=O)C(C)(CC(N)=O)C\3CCC(N)=O)C(C)(C)C/2CCC(N)=O.[CH2-]C1OC(n2cnc3c(N)ncnc32)C(O)C1O.[Co] (stereo not given in full)
inactive: all assays above

COc1ccc2cc1Oc1ccc(cc1)CC1c3c(cc4c(c3Oc3cc5c(cc3OC)CCN(C)C5C2)OCO4)CCN1C (stereo not given)
active: AA1029 3.55 µM | ATS189 4.47 µM | ATS95 4.47 µM | CP237 2.82 µM | CP252 8.91 µM | CP260 4.47 µM | CP265 8.91 µM | CP269 13.5 µM | CP286 3.98 µM | CP305 9.53 µM | N140 3.16 µM | PAD 8.91 µM | TAB113 7.08 µM | TAB165 3.98 µM

O=C1OC(CO)C(O)C(O)C1O (stereo not given)
inactive: all assays above

NC(C(=O)O)[C@@H]1CC(Cl)=NO1 (stereo not given in full)
active: AA1029 1 µM | ATS189 2.82 µM | ATS95 1 µM | CP237 1.26 µM | CP252 2.82 µM | CP260 0.891 µM | CP265 3.16 µM | CP269 2.69 µM | CP286 0.794 µM | CP305 1.51 µM | CP315 3.38 µM | CP329 3.01 µM | JCK 5.62 µM | N140 1.26 µM | PAD 0.708 µM | PC15 3.16 µM | TAB113 1 µM | TAB165 1 µM

CC(C)C1CCC(C(=O)NC(Cc2ccccc2)C(=O)O)CC1 (stereo not given)
inactive: all assays above

NCC1CCC(N)C(O[C@@H]2C(O)[C@H](O[C@H]3OC(CO)C(O)C(N)C3O)[C@@H](N)C[C@H]2N)O1 (stereo not given in full)
inactive: all assays above

CC1(C)OC2CO[C@]3(COS(N)(=O)=O)OC(C)(C)OC3C2O1 (stereo not given in full)
inactive: all assays above
